# Measurements as given in PubChem BioAssay AID1851 (National Center for Advancing Translational Sciences (NCATS), 2009).
# Values joined by “and” are separate entries in the source; they are usually repeats but may differ in a detail not shown here. Equal entries are not always repeated. In all, about 16,000 compounds went through this assay and about 4,000 (25%) were called active. Roughly 26% stayed inconclusive and do not appear here. The call rests on the fitted dose curve; in most records, active means well fitted curve in the direction sought with a large enough effect; inconclusive means small, poorly fitted or top-dose-only effect, or effect the other way; inactive means no such curve, though single readings can be large or run the other way. Not all results are given here. Some structures have more than one record in an assay (separate samples or runs), and their calls can disagree.
# Biological target: Cytochrome P450 2C9 (Homo sapiens) (UniProt P11712)
# Sequence (P11712 whole entry, looked up): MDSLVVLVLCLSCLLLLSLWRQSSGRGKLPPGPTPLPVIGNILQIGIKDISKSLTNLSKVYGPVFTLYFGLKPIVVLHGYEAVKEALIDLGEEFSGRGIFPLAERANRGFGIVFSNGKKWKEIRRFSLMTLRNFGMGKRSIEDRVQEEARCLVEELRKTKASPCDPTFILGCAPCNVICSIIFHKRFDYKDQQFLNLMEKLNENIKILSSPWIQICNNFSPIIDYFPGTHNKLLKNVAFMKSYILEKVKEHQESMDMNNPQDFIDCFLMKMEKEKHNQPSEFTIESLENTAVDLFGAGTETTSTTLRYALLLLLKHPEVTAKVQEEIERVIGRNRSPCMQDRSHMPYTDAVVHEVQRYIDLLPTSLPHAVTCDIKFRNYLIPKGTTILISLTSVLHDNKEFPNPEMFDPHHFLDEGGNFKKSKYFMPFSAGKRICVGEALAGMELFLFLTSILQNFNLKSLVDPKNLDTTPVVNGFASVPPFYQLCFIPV
# Test: Cytochrome panel assay with activity outcomes
# Settings: recombinant CYP, pro-luciferin dealkylation, luminescence, p450-cyp2c9; series mostly up to 57.1 µM; activity, negative = inhibition: at the top concentration
# On the % scale 0 is the no-effect control and ±100 the full control effect.
Structure (SMILES),"activity, negative = inhibition",AC50
CC[N+](CC)(CCCNC1=CC(=O)C(NCCC[N+](CC)(CC)Cc2ccccc2)=CC1=O)Cc1ccccc1,10.8% (inactive),–
C[C@]12CC[C@H](O)C[C@@H]1CC[C@H]1[C@H]2CC[C@]2(C)[C@H](C(=O)CO)CC[C@@H]12,–,25100 nM (active)
Clc1ccc(C(c2ccc(Cl)cc2)n2cc[n+](C[C@@H](OCc3ccc(Cl)cc3Cl)c3ccc(Cl)cc3Cl)c2)cc1,–,31600 nM (active)
Cc1nc2ccccc2cc1C[N+]12CN3CN(CN(C3)C1)C2,18.3% [at 11.4 µM] (inactive),–
CN(C)CCCc1c[nH]c2ccccc12,-1.95% [at 11.4 µM] (inactive),–
Cc1ccc(S(=O)ON2CCC(C(=O)O)(c3ccccc3)CC2)cc1 (centres undefined),4.74% [at 11.4 µM] (inactive),–
C1C[C@@H]2CN(CCCN3CCOCC3)[C@@H](C1)O2,-4.7% [at 11.4 µM] (inactive),–
C/C=C(\C)C(=O)O[C@@H]1C(C)=C2[C@H]([C@@H]1OC(=O)CCCCCCC)[C@@](C)(OC(C)=O)C[C@@H](OC(=O)CCC)[C@@]1(O)[C@H]2OC(=O)[C@]1(C)O,–,31600 nM (active)
CCCC(CCC)C(=O)O,-9.81% (inactive),–
O=C1CC[C@]2(O)[C@H]3Cc4ccc(O)c5c4[C@@]2(CCN3CC2CC2)[C@@H]1O5,24.4% [at 25.6 µM] (inactive),–
C[As+](C)(c1ccc(Br)c([N+](=O)[O-])c1)c1ccc(Br)c([N+](=O)[O-])c1.O=[N+]([O-])O,1.81% [at 11.4 µM] (inactive),–
CC[C@H](C)C(=O)O[C@@H]1[C@H](O)[C@@H]2[C@H](CN3C[C@@H](C)CC[C@@H]3[C@@]2(C)O)[C@@H]2C[C@@]34O[C@@]5(O)[C@@H](OC(=O)[C@](C)(O)CC)CC[C@@]3(C)[C@H]5[C@H](OC(C)=O)[C@@H](OC(C)=O)[C@H]4[C@]12O,inactive,–
NCCc1c[nH]c2ccc(C(N)=O)cc12,inactive,–
c1ccc(CCN2CCCCCC2)nc1,-1.38% [at 11.4 µM] (inactive),–
Cc1cc(C(C)(C)C)cc(C)c1CC1=NCCN1,-5.49% (inactive),–
Cc1nc2sccc2c(=O)n1-c1ccccc1Cl,-26.4% (inactive),–
O=C(O)Cc1cnc[nH]1,-5.96% (inactive),–
O=C(O)[C@H]1C[C@@H]1[C@H](NP(=O)(c1ccccc1)c1ccccc1)c1ccccc1,inactive,–
CC[C@@H](CO)NC(=O)[C@H]1C=C2c3cccc4c3c(cn4C)C[C@H]2N(C)C1,-29.9% (inactive),–
COC(=O)C1(C)C=C2C(=C(C)C(=O)C2C)CN1 (centres undefined),-24.9% (inactive),–
CCc1ccccc1NC(=O)NC1CC2CCC(C1)N2Cc1cccs1 (centres undefined),12.3% (inactive),–
C[N+]1(C)C2CC[C@H]1CC(OC(=O)[C@@H](CO)c1ccccc1)C2 (some centres undefined),8.36% [at 11.4 µM] (inactive),–
c1ccc(N2CC3(CCNCC3)C2)cc1,-15.5% (inactive),–
C[C@H](CN(C)C)C(C#N)(c1ccccc1)c1ccccc1,-0.348% [at 11.4 µM] (inactive),–

Structure (SMILES),"activity, negative = inhibition",AC50
NC(=O)c1cc(N2CC2)c([N+](=O)[O-])cc1[N+](=O)[O-],19.9% (inactive),–
COc1cc2cc(c1Cl)N(C)C(=O)C[C@H](OC(=O)C(C)C)[C@]1(C)O[C@@H]1[C@@H](C)[C@H]1C[C@](O)(NC(=O)O1)[C@@H](OC)/C=C\C=C(\C)C2,8.76% [at 11.4 µM] (inactive),–
CO[C@H]1[C@H](O)[C@H](O[C@@H]2[C@H](Oc3cccc4c(O)c5c(=O)oc6ccc(C)c7c(=O)oc(c34)c5c67)O[C@@H](C)[C@H](O)[C@H]2O)O[C@@H](C)[C@@H]1O,-7.14% [at 11.4 µM] (inactive),–
CN1C(=O)COc2c(C(=O)N[C@@H]3CN4CCC3CC4)cc(Cl)cc21,-4.86% (inactive),–
CCSCC[C@H](N)C(=O)O,-1.99% [at 11.4 µM] (inactive),–
CC[N+](C)(C)c1cccc(O)c1,6.93% (inactive),–
C=C(C)CN1CC[C@@]23c4c5ccc(O)c4O[C@H]2c2[nH]c4ccccc4c2C[C@]3(O)[C@@H]1C5,-16.9% (inactive),–
COC(=O)Nc1nc2ccc(C(=O)c3cccs3)cc2[nH]1,29.3% (inactive),–
COc1ccc(C2SCC(=O)Nc3c2c(C)nn3-c2ccccc2)cc1OC (centres undefined),–,10000 nM (active)
CN(C)c1ccc(NC(=O)CN2C(=O)CN=C(c3ccccc3)c3ccccc32)cc1,inactive,–
Cc1cc[c]([Sb]2[O][C@H]([C@H](O)[C@H](O)C(=O)O)[C@@H](CO)[O]2)cc1,14% [at 11.4 µM] (inactive),–
CN1CCN(c2ccc3ccccc3n2)CC1,inactive,–
Clc1cncc(N2CCNCC2)n1,–,2000 nM (active)
Cc1cc(OC(=O)CCCNC(=O)OC(C)(C)C)c2c3c(c(=O)oc2c1)CCC3,–,11200 nM (active)
C[C@@H]1[C@@H]2Cc3ccc(O)cc3[C@@]1(C)CCN2CC1CC1,-8.03% (inactive),–
c1csc(CN2CCC3(CCNCC3)CC2)n1,inactive,–
CCCCN1C(=O)C(C2c3ccccc3C(=O)N2Cc2ccccc2)C(=O)NC1=S (centres undefined),–,2000 nM (active)
CNC(=O)OCC[N+](C)(C)C,5.87% (inactive),–
CC(=O)[C@@H]1CC[C@H]2[C@H]3CC[C@H]4C[C@@H](O)CC[C@]4(C)[C@@H]3CC[C@]12C,–,2000 nM (active)
CCOC(=O)c1cncn1[C@H](C)c1ccccc1,3.2% (inactive),–
C[C@@]12CC(=O)[C@H]3[C@@H](CCC4=CC(=O)CC[C@]43C)[C@H]1CCC2=O,13% [at 25.6 µM] (inactive),–
Cc1ccccc1-c1cncnc1NCCc1cnc[nH]1,–,1000 nM (active)
O=C(c1ccccc1)[C@H]1[C@H](c2ccccc2[N+](=O)[O-])N1C1CCCCC1 (some centres undefined),-9.93% [at 11.4 µM] (inactive),–
CCNC(=S)NC1CC2CCCC(C1)N2Cc1ccco1 (centres undefined),inactive,–

Structure (SMILES),"activity, negative = inhibition",AC50
c1ccc(N2CC[C@@]3(CCCNC3)C2)cc1,inactive,–
CCCn1c(C)c(C(=O)c2ccc3ccccc3c2)c2ccccc21,6.27% (inactive),–
C[C@]12CC[C@@H]3[C@H](CCC4=CC(=O)CC[C@]43C)[C@]1(O)CC[C@@]2(O)C(=O)CO,-5.6% [at 11.4 µM] (inactive),–
CC(=O)O[C@H]1CC[C@@]2(C)[C@@H](CC[C@H]3[C@H]2CC(=O)[C@@]2(C)[C@@H]3C[C@H]3CC(C)=CC(=O)[C@H]32)C1,-10.2% [at 11.4 µM] (inactive),–
CO[C@@H](C)[C@](O)(C(=O)OCC1=CCN2CC[C@@H](O)[C@H]12)C(C)C,7.91% [at 25.6 µM] (inactive),–
CCC1=C(C[C@H]2NCCc3ccccc32)C[C@@H]2c3cc(OC)c(OC)cc3CCN2C1,-10.7% [at 11.4 µM] (inactive),–
C[Se]C[C@@H](N)C(=O)O,10.4% (inactive),–
CCNC(=O)[C@@H]1O[C@@H](n2cnc3c(N)ncnc32)[C@@H](O)[C@H]1O,-17% (inactive),–
Cc1cc(OCc2ccc([N+](=O)[O-])cc2)c2c3c(c(=O)oc2c1)CCCC3,–,141 nM (active)
CCCn1c(C)c(C(=O)c2cccc3ccccc23)c2ccccc21,-12.1% (inactive),–
CN1C2CCC1CC(OC(=O)c1ccc(Cl)cc1)C2 (centres undefined),0.397% (inactive),–
CN1C(=O)C(C2c3ccccc3C(=O)N2Cc2ccc([N+](=O)[O-])cc2)C(=O)N(C)C1=O (centres undefined),–,25100 nM (active)
c1ccc(C[C@@H](c2ccccc2)N2CCCCC2)cc1,-0.583% (inactive),–
O=C1c2cc([N+](=O)[O-])ccc2-c2ccc3c4ccc5c6c(ccc(c7ccc1c2c73)c64)C(=O)c1cc([N+](=O)[O-])ccc1-5,-26.9% [at 11.4 µM] (inactive),–
Cc1cc(C)c(-n2c(O)c(C=NCCN3CCOCC3)c(=O)[nH]c2=O)c(C)c1,49.6% (inactive),–
N[C@@H](CCCCP(=O)(O)O)C(=O)O,5.13% (inactive),–
COC(=O)N1CCN(C(=O)Cc2ccc(Cl)c(Cl)c2)[C@H](CN2CCCC2)C1,–,inactive and 12.6 µM (active)
N=C1c2ccccc2CN1NC(=O)c1ccc(Cl)cc1,-1.51% (inactive),–
CCN(CC)C1=NC(=[N+](CC)CC)c2ccccc21,-31.7% (inactive),–
Cn1ccnc1,-9.78% (inactive),–
COCCn1c(SCc2nc3sc(C(=O)OC)c(C)c3c(=O)[nH]2)nc2ccccc21,–,891 nM (active)
Cc1nc(-c2ccc(-c3ccc(C(=O)N4CCc5cc6c(cc54)C4(CCN(C)CC4)CO6)cc3)c(C)c2)no1,–,inactive and 7.94 µM (active)
C[C@H]1CC[C@]2(OC1)O[C@@H]1C[C@@H]3[C@@H]4CC[C@H]5C[C@@H](O)CC[C@]5(C)[C@@H]4CC(=O)[C@@]3(C)[C@H]1[C@@H]2C,13.6% [at 25.6 µM] (inactive),–
CCCN1CCC[C@@H]2Cc3nc(N)ncc3C[C@H]21,-20.2% (inactive),–

Structure (SMILES),"activity, negative = inhibition",AC50
CC(C)[C@@H]1CN[C@H](C(=O)O)[C@@H]1CC(=O)O,-12.5% (inactive),–
C[C@@H](C(=O)OC1C[C@H]2CC[C@@H](C1)N2C)c1ccc(Br)cc1 (some centres undefined),2% (inactive),–
C[C@@H](O)CN(CCN(C[C@@H](C)O)C[C@@H](C)O)C[C@@H](C)O.O=[N+]([O-])O.[Cu],–,794 nM (active)
Nc1ncnc2c1ncn2[C@@H]1O[C@@H](COP(=O)(O)CP(=O)(O)OP(=O)(O)O)[C@H](O)[C@@H]1O,-0.747% (inactive),–
CN1C(=O)C(=Cc2ccccc2Oc2ccc(Cl)c(F)c2)C(=O)N(C)C1=O,–,6310 nM (active)
C[C@@]12CC[C@H](O[C@@H]3O[C@H](CO)[C@@H](O)[C@H](O)[C@@H]3O)C[C@@H]1CC[C@H]1[C@H]2CC[C@@]2(C)[C@@H](C3=CCOC3=O)CC[C@]12O,2% [at 11.4 µM] (inactive),–
c1ccc2c(c1)OC[C@@H](C1=NCCN1)O2,–,inactive and 31.6 µM (active)
CN1CCc2cc(O)cc3c2[C@H]1Cc1ccc(O)c(O)c1-3,-22.6% (inactive),–
CC(C)Oc1cc(-n2c(=S)[nH]c3ccccc3c2=O)c(Cl)cc1Cl,–,2240 nM (active)
CC(=O)c1ccc2c(c1)N(CCCN(C)C)c1ccccc1S2,20.6% [at 25.6 µM] (inactive),–
CN1CCC(c2c[nH]c3ccc(O)cc23)CC1,inactive,–
O=C1CC[C@@]2(O)[C@H]3Cc4ccc(O)c5c4[C@@]2(CCN3CC2CC2)[C@@H]1O5,inactive,–
NCCc1ccc(O)cc1,3.64% (inactive),–
C=C1CC[C@H](O)C/C1=C/C=C1\CCC[C@]2(C)[C@H]1CC[C@H]2[C@@H](C)CCCC(C)C,1.21% [at 25.6 µM] (inactive),–
CNCCCc1ccccc1,-34.8% (inactive),–
O=C(O)C1=CCCN(CCOC(c2ccc(C(F)(F)F)cc2)c2ccc(C(F)(F)F)cc2)C1,–,2510 nM (active)
N[C@@H]1C=CC=C(C(=O)O)C1,8.11% (inactive),–
O=C(Nc1ccccc1)N1CC2(CCN(C(=O)Oc3ccccc3)CC2)C1,-15.7% (inactive),–
C=C[C@@H]1CN2CC[C@H]1C[C@H]2[C@H](O)c1ccnc2ccccc12,-2.06% [at 11.4 µM] (inactive),–
COC1=CC(=O)O[C@@H](/C=C\c2ccccc2)C1,-17.6% [at 25.6 µM] (inactive),–
CN1C(=O)CCS(=O)(=O)[C@H]1c1ccc(Cl)cc1,2.23% (inactive),–
CCOC(=O)C1=C(C)OC(N)=C(C#N)C12C(=O)N(C)c1ccccc12 (centres undefined),-11.1% (inactive),–
